PubChem BioAssay (NCATS)
Values joined by “and” are separate entries in the source; they are usually repeats but may differ in a detail not shown here. Equal entries are not always repeated. Inconclusive results are not listed. Where a structure was tested more than once in an assay, its records may differ in their call. Active and inactive are the calls of the source. Calls come from the whole dose curve; as a rule, active = well fitted inhibition curve with a large enough effect; inconclusive = small, poorly fitted or top-dose-only effect; inactive = flat fitted curve, though single readings scatter.

Columns and labels:
[1] = system: CRL-7250; experiment: Cytotoxic Profiling of Annotated Libraries Using Quantitative High-Throughput Screening (AID 1296008); details: Five cell lines viability, CellTiter-Glo ATP luminescence, 48-72 h; max response: active compounds read low; note: potency is the fitted concentration of half-maximal effect; for max response: % is set by controls: 0 for no effect and ±100 for the full control effect
Summary of the method: (§1)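 Cells exposed to compounds for 48 or 72 hr at 37 degrees Celsius. Viability read as ATP-coupled luminescence with CellTiter-Glo after 10 min at room temperature.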

[2] = system: HEK293; experiment: as above; details: Five cell lines viability, CellTiter-Glo ATP luminescence, 48-72 h; max response: active compounds read low
Summary of the method: as §1

[3] = system: HaCat; experiment: as above; details: Five cell lines viability, CellTiter-Glo ATP luminescence, 48-72 h; max response: active compounds read low
Summary of the method: as §1

[4] = system: KB-3-1; experiment: as above; details: Five cell lines viability, CellTiter-Glo ATP luminescence, 48-72 h; max response: active compounds read low
Summary of the method: as §1

[5] = system: NIH3T3; experiment: as above; details: Five cell lines viability, CellTiter-Glo ATP luminescence, 48-72 h; max response: active compounds read low
Summary of the method: as §1

[6] = system: HACAT; experiment: qHTS assay to identify novel small-molecules to repurpose for Merkel cell carcinoma treatment (AID 1296009); details: MCC and control cell lines, CellTiter-Glo viability, 72 h; at 44.8 µM (top of the series) unless noted
Summary of the method: (§2)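 Cells were treated for 72 hr at 37 degree celsius with compounds in 8- or 11-point dose response. Viability was read by CellTiter-Glo luminescence, normalized to no-cell (cytotoxicity) and DMSO controls.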

[7] = system: MCC-13; experiment: as above; details: MCC and control cell lines, CellTiter-Glo viability, 72 h; series mostly up to 46 µM
Summary of the method: as §2

[8] = system: TAB165; experiment: qHTS profiling for inhibitors of Plasmodium falciparum proliferation (AID 504749);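 note: 0% = DMSO vehicle and full inhibition = artemisinin control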; details: P. falciparum in erythrocytes, SYBR Green DNA, 72 h; series mostly up to 28.7 µM
Summary of the method: (§3)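 P. falciparum-infected erythrocytes (0.3% parasitemia, 2.5% hematocrit) incubated with compound 72 h at 37 C, 5% CO2. Parasite DNA detected by SYBR Green after lysis, overnight at room temperature; normalised to 0.29 uM artemisinin and DMSO.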

[9] = system: W2; experiment: as above; details: P. falciparum in erythrocytes, SYBR Green DNA, 72 h; series mostly up to 28.7 µM
Summary of the method: as §3

[10] = system: HEK293T; experiment: qHTS assay to identify novel small-molecules to repurpose for Merkel cell carcinoma treatment (AID 1296009); details: MCC and control cell lines, CellTiter-Glo viability, 72 h; at 44.8 µM (top of the series) unless noted
Summary of the method: as §2
Note: nearly all actives have a fitted effect of over 60% in size.

Cc1ccc2c(c1)c1c(n2CCc2ccc(C)nc2)CCN(C)C1
inactive: outcome [1] | max response [2] -7.19% | max response [3] -15.7% | outcome [3] | max response [4] 2.15% | max response [5] 1.43% | outcome [6] | Potency [7]
active: Potency [2] 14.6 µM

NS(=O)(=O)c1cc(Cl)c(Cl)c(S(N)(=O)=O)c1
inactive: Potency [8] | Potency [9] | max response [1] 0.0999% | outcome [1] | max response [2] 0.982% | outcome [2] | max response [3] -2.36% | outcome [3] | max response [4] 1.19% and 6.82% and 0.356% | max response [5] -19% and 0.0909% | outcome [6] | outcome [10] | Potency [7]

CC1(C)CC(=O)c2c(C(F)(F)F)nn(-c3ccc(C(N)=O)c(NC4CCC(O)CC4)c3)c2C1 (centres undefined)
active: Potency [1] 0.259 µM | Potency [2] 52.6 nM and 58 nM | Potency [3] 132 nM and 231 nM | Potency [4] 0.105 µM | Potency [5] 235 nM and 184 nM

Cc1cccc2c1CC[C@H](CN1CCC(c3c(Cl)cccc3Cl)CC1)C[C@@H]2O
active: Potency [2] 14.6 µM
inactive: max response [1] -6.89% and 0.148% | max response [3] 1.39% | max response [4] -8.1% | max response [5] -20.2%

Cc1cc2c(cc1C1(c3ccc(C(=O)O)cn3)CC1)C(C)(C)CCC2(C)C
inactive: outcome [1] | max response [2] -8.08% | max response [3] -17.6% | max response [4] 4.32% | outcome [4] | outcome [5] | Potency [7]

Cn1c(=O)c(-c2c(Cl)cccc2Cl)cc2cnc(Nc3cccc(C(=O)O)c3)nc21
active: Potency [1] 1.16 µM | Potency [2] 2.31 µM | Potency [4] 4.61 µM
inactive: max response [2] -22.7% | outcome [3] | outcome [4] | max response [5] 3.27% | outcome [5] | outcome [6] | Potency [7]

O=C(CO)N1CCC(c2[nH]nc(-c3ccc(Cl)cc3)c2-c2ccncn2)CC1
inactive: max response [1] 0.635% and -7.11% | max response [2] -13.1% and -1.15% | max response [3] -4.95% | max response [4] 6.51% | outcome [4] | Potency [7]

COc1ccc(CCC(=O)Nc2nc3ccc(Cl)cc3s2)cc1OC
inactive: max response [1] 1.51% and -1.65% | max response [2] -26% | max response [3] -6.83% | outcome [3] | max response [4] -8.12% and -15.4% | max response [5] -12.1% | outcome [5] | outcome [6] | Potency [7]

Cc1cc(NC(=O)Nc2ccc(N(C)C)cc2)c2cc(F)cc(F)c2n1
inactive: outcome [1] | outcome [3] | outcome [4] | outcome [5] | outcome [6] | Potency [7]
active: Potency [2] 14.8 µM

N[C@@H](CC(=O)N1CCn2c(nnc2C(F)(F)F)C1)Cc1cc(F)c(F)cc1F
inactive: max response [1] -4.16% | max response [2] 1.14% | outcome [3] | max response [4] -6.59% | max response [5] -2.27% | outcome [6] | Potency [7]

Cc1cc2nc3c(=O)[nH]c(=O)nc-3n(CC(O)C(O)C(O)CO)c2cc1C (centres undefined)
inactive: Potency [8] | outcome [1] | max response [2] -3.68% | outcome [3] | max response [4] 9.48% | outcome [5] | outcome [6] | Potency [7]

O=C(Nc1ccccc1)Nc1ccc(-c2ccc(C(=O)[C@H]3CCC[C@H]3C(=O)O)cc2)cc1
inactive: outcome [1] | max response [2] -0.566% | outcome [3] | max response [4] 9.29% | max response [5] 3.03% | outcome [6] | Potency [7]

C[C@]12CC[C@@H]3c4ccc(O)cc4CC[C@H]3[C@H]1[C@@H](O)[C@@H](O)[C@H]2O
inactive: max response [1] 0.316% | outcome [2] | outcome [3] | outcome [4] | outcome [5] | outcome [6] | outcome [10] | Potency [7]

CC1CNc2c(cccc2S(=O)(=O)N[C@@H](CCCN=C(N)N)C(=O)N2CC[C@@H](C)C[C@@H]2C(=O)O)C1 (some centres undefined)
inactive: outcome [1] | outcome [2] | outcome [3] | max response [4] 9.69% | max response [5] -2.95% | outcome [6] | outcome [10] | Potency [7]

O=C(O)C1=NC(C(=O)O)CC(C=CN2c3cc(O)c(OC4OC(CO)C(O)C(O)C4O)cc3CC2C(=O)O)=C1 (centres undefined)
inactive: outcome [1] | outcome [2] | outcome [3] | max response [4] 2.69% | max response [5] 3.64% | outcome [6] | outcome [10] | Potency [7]

Cc1nc(C(=O)NCC(=O)O)c(O)c2ccc(Oc3ccccc3)cc12
inactive: max response [1] -26.8% | max response [2] -3.39% and -0.739% | outcome [3] | max response [4] -6.73% and -11.5% | max response [5] -5.42% and -6% | outcome [6] | Potency [7]
